The list is not random: actives were taken first. Their share in the collection is about 3%.
TRAIL sens C8 = caspase-8 TRAIL sensitization | NB7+C8 cells + TRAIL, ATPlite viability luminescence | inhibition (viability loss, TRAIL sensitization), % at 10 µM | 360,000 tested, 1% active;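 active = compounds causing at least 50% loss of cell viability in the single-dose screen, relative to plate controls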
SENP6 inh = inhibitors of human SENP6 protease; Q9GZR1; inhibition, % at 10 µM; Recombinant SENP6 catalytic domain, aminoluciferin luminescence; 330,000 tested, 1.8% active;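 active = inhibition above about 50% at the single tested dose, limit read from the data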;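 note: plate controls were DMSO wells with enzyme for no effect and DMSO wells lacking enzyme for full effect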
Target sequence (Q9GZR1 628-1112 limits assumed): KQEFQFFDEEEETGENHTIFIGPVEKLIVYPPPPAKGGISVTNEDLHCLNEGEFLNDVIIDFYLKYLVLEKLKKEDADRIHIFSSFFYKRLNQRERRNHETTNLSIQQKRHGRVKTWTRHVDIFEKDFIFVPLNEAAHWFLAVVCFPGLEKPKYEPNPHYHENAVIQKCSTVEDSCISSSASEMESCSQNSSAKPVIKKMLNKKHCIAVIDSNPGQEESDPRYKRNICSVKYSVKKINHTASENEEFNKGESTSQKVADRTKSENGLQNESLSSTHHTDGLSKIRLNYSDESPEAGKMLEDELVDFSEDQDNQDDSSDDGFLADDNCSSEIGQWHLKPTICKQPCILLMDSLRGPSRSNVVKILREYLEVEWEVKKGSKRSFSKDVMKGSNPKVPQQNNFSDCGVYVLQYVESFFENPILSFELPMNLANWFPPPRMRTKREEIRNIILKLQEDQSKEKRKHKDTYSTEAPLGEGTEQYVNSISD
PPC-1+TRAIL kill = kills PPC-1 cancer cells in the presence of TRAIL; PPC-1 cells + TRAIL, ATPLite viability luminescence; cell killing (% activity), % at 4 µM or 5 µM; 220,000 tested, 0.41% active;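 active = cell killing above 50% in the first pass at 4 µM, then a duplicate retest at 5 µM averaging 50% or more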;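 note: plate controls were cells with TRAIL plus DMSO for no effect and medium-only wells lacking cells for full effect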
SENP7 block = SENP7 protease inhibition; Q9BQF6; recombinant SENP7, Z-RLRGG-aminoluciferin luminescence, 40 min; inhibition, % at 5 µM; 330,000 tested, 1.5% active;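 active = inhibition above about 50% at the single test dose, limit read from the data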;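 note: plate controls were DMSO with enzyme for no effect and no enzyme buffer wells for full effect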
SENP8 block-1 = inhibitors of human SENP8 protease | recombinant SENP8, Nedd8 substrate fluorescence | inhibition, % at 20 µM | 360,000 tested, 0.64% active | AID 602440; in the data active = inhibition mostly above about 40%, no sharp cut-off; inactive = mostly below about 27%
SENP8 block-2 = blocks the human protease SENP8; 330,000 tested, 1.2% active; Q96LD8; inhibition, % at 10 µM; purified SENP8, Z-RLRGG-aminoluciferin cleavage, luminescence; in the data active = inhibition above about 50%
SENP8 confirm = human SENP8 inhibition, confirmed; shares compounds with SENP7 block; Recombinant SENP8, Z-RLRGG-aminoluciferin luminescence, 60 min; inhibition, % at 12.5 µM; 6,200 tested, 40% active;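 active = mean inhibition across replicates above about 50%, limit read from the data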
SENP6 conf = confirmation of human SENP6 protease inhibitors; inhibition, % at 12.5 µM; AID 488915; shares compounds with SENP7 block; 6,200 tested, 58% active; recombinant SENP6, Z-RLRGG-aminoluciferin luminescence
SENP7 conf = human SENP7 inhibition, confirmed; shares compounds with SENP7 block; recombinant SENP7, Z-RLRGG-aminoluciferin luminescence, 40 min; inhibition, % at 12.5 µM; 6,200 tested, 69% active; AID 488917
Casp3 SENP sel = inhibits human caspase-3 in SENP selectivity test | inhibition, % at 12.5 µM | shares compounds with SENP7 block | 6,200 tested, 60% active | purified caspase-3, Z-DEVD-aminoluciferin luminescence, 60 min | AID 488918;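 active = mean inhibition above about 50%, limit read from the data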;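 note: plate controls were enzyme with DMSO for no effect and wells without caspase-3 for full effect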
Target sequence (P42574 28-227 limits assumed): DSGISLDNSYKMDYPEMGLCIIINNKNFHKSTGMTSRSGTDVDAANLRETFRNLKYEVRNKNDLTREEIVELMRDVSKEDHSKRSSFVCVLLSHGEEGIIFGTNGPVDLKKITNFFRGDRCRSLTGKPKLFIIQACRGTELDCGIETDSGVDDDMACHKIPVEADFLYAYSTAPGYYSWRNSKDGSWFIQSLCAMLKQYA
SENP luc ctr = luminescence interference (SENP counter-screen) | shares compounds with SENP7 block | Pre-incubated SENP8/Z-RLRGG-aminoluciferin, luciferase luminescence interference | inhibition, % at 12.5 µM | 6,200 tested, 39% active | AID 488919;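 active = mean inhibition above about 50% when retested at one dose, limit read from the data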;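 note: plate controls were DMSO wells with completed reaction for no effect and substrate without enzyme for full effect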
* marks the source's active call; other numbers are inactive results; i = inactive; / = no result shown.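 Rule for the calls, unless noted: active = mean inhibition above about 50% in the one-dose retest (limit read from the data); inactive = the rest.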

SMILES	TRAIL sens C8	SENP6 inh	PPC-1+TRAIL kill	SENP7 block	SENP8 block-1	SENP8 block-2	SENP8 confirm	SENP6 conf	SENP7 conf	Casp3 SENP sel	SENP luc ctr
Cc1noc(C)c1C(=O)OCC(=O)c1cc(C)n(Cc2ccccc2Cl)c1C	-2.2	68.2*	21.3	25.7	8.2	4.2	2.0	9.8	45.0	29.7	14.3
CNC(=O)c1c(NC(=O)c2cccc(C)c2)sc2c1CCC2	9.3	-17.9	/	-8.1	-228.4	-5.4	/	/	/	/	/
Cc1cc(C(=O)Nc2ccc(Br)cn2)sc1C	18.2	84.3*	/	87.2*	-2.1	84.2*	80.8*	86.9*	97.4*	78.5*	64.0*
Brc1ccc(N=NNc2ccccc2)cc1	-3.5	51.2*	/	20.4	37.8	12.0	67.8*	74.4*	88.5*	28.5	46.5
COc1ccc(CCn2c(N)c(C#N)c3nc4ccccc4nc32)cc1OC	-2.4	62.0*	9.0	45.6	-445.5	54.1*	-1.9	22.1	4.1	6.2	2.0
COc1ccc(C2=NN3C(C2)c2ccccc2OC32C(=O)N(C)c3ccccc32)cc1 (stereo not drawn)	-0.4	90.5*	-25.2	80.3*	-452.0	79.5*	12.0	4.1	14.2	8.4	5.2
CCc1ccc(NC(=O)c2noc3c2CCC3)cc1	27.6	88.0*	4.0	60.0*	12.7	70.3*	79.7*	80.1*	96.5*	84.1*	81.4*
COc1ccc(Cl)cc1NC(=O)CCc1nnc2ccc(N3CCC4(CC3)OCCO4)nn12	3.6	8.8	/	4.5	-18.8	-1.1	/	/	/	/	/
CC(=O)c1ccccn1	5.5	-13.8	/	0.9	6.8	-11.9	/	/	/	/	/
Cc1ccccc1C(=O)O/N=C(\N)c1ccccc1	91.5*	94.8*	/	100.1*	12.8	93.1*	96.9*	97.7*	102.2*	98.1*	95.6*
COc1ccc(OC)c(N/C=C/C(=O)c2ccccc2)c1	91.0*	93.1*	/	101.1*	11.5	94.6*	99.7*	100.8*	103.9*	98.8*	94.9*
CCN(c1ccccc1)S(=O)(=O)c1ccc(OC)c(NC(=O)c2cccs2)c1	-5.0	-3.0	13.5	-11.2	7.5	-8.9	/	/	/	/	/
CC(C)COc1ccc(CSCCNC(=S)Nc2ccccc2)cc1	4.4	6.2	2.5	2.6	16.2	0.4	/	/	/	/	/
COc1ccc(C(=O)/C=C/c2cccs2)c(OC(=O)c2cccc([N+](=O)[O-])c2)c1	9.8	78.7*	8.0	38.9	29.4	67.4*	30.6	39.1	18.6	44.2	1.7
Cc1sc2ncn(CC(=O)NCC(=O)N3CCN(c4ccccc4F)CC3)c(=O)c2c1C	3.0	-3.7	/	3.6	4.0	-0.3	/	/	/	/	/
Cc1nn(CC(=O)O)c(C)c1Cl	4.1	0.8	24.3	94.8*	10.1	6.7	-10.2	-2.9	-6.4	2.0	3.6
CC1CCCC(C)N1CCCNC(=O)Cn1ncc2c3ccccc3n(C)c2c1=O (stereo not drawn)	-14.6	10.5	/	4.9	-104.4	-0.5	/	/	/	/	/
Nc1nc(N)nc(-c2ccc(Cl)c(Cl)c2)n1	-3.7	56.5*	/	59.5*	-456.5	42.5	41.1	37.9	77.6*	48.8	61.9*
CC(C)Cn1cc(C(=O)NCc2cccs2)c2c3ccccc3n(C)c2c1=O	16.0	2.8	-0.9	61.7*	-314.0	5.0	-1.0	-0.4	-5.2	-1.5	-6.0
COC(=O)[C@]1(C)N[C@H](c2ccc(-c3ccc(Cl)c(Cl)c3)c(OC)c2)[C@@H]2C(=O)N(C)C(=O)[C@@H]21	14.2	-4.8	/	-10.8	-234.2	-1.8	/	/	/	/	/
O=c1oc2cc(O)c(Cl)cc2c2ccccc12	2.3	60.9*	4.8	11.4	-89.1	34.2	50.2*	45.4	73.3*	67.9*	37.8
COc1ccccc1NC1=C(N2CCCCC2)C(=O)c2ccccc2C1=O	50.0	73.7*	71.7*	46.9	88.2*	72.8*	43.2	91.3*	71.5*	97.0*	-3.6
Cc1ccn2c(c1)nc(=S)n2C(=O)c1ccccc1	89.1*	60.0*	82.4*	75.6*	-16.2	-7.0	41.2	52.1*	76.1*	39.4	40.8
Cc1ccc(C(=O)Nc2ccccc2Cl)cc1	5.2	68.7*	/	57.8*	1.2	45.0	50.3*	54.9*	85.5*	77.7*	54.6*
CCCn1c(O)c(N=Nc2ccc3ccccc3n2)c2ccccc21	28.2	95.3*	-1.5	92.8*	24.7	85.2*	41.6	57.4*	61.2*	70.2*	0.3
SMILES	TRAIL sens C8	SENP6 inh	PPC-1+TRAIL kill	SENP7 block	SENP8 block-1	SENP8 block-2	SENP8 confirm	SENP6 conf	SENP7 conf	Casp3 SENP sel	SENP luc ctr
COC(=O)c1cc(OC)c(OC)cc1NC(=O)C(C)c1ccc([N+](=O)[O-])cc1 (stereo not drawn)	-2.3	-9.2	12.5	-0.2	5.5	-2.4	/	/	/	/	/
Oc1ccccc1C=NNc1nc2ccccc2s1	24.9	/	/	/	-124.5	/	/	/	/	/	/
Cc1cc(-c2nc3cccnc3s2)ccc1NS(=O)(=O)c1cccs1	8.5	95.3*	16.2	74.0*	-396.1	91.2*	89.1*	91.8*	98.3*	86.0*	55.4*
O=C(O)c1ccc(-c2noc(-c3ccccc3F)n2)cc1	-3.4	99.0*	/	98.7*	6.7	96.0*	100.0*	100.9*	104.0*	100.0*	95.1*
Cc1ccc(NC(=O)c2ccccc2F)nc1	14.6	74.1*	8.9	50.6*	-318.4	43.7	33.2	58.4*	85.4*	85.8*	48.7
CC(C)CC1NC(=O)c2cc3ccccc3cc2-n2c1nc1ccc(F)cc1c2=O (stereo not drawn)	34.6	/	/	/	7.4	/	/	/	/	/	/
COc1ccc(OCCN2CCC(C(=O)NC(c3ccsc3)c3ccccc3C)CC2)cc1 (stereo not drawn)	-25.0	/	/	/	12.8	/	/	/	/	/	/
CCOC(=O)c1cc2cc3ccccc3cc2[nH]1	-5.4	54.4*	10.7	38.0	-278.0	24.0	-24.6	-24.3	12.6	1.5	-3.6
